Results on 83 molecules are retold here after publication PMC4336329 (PLoS ONE, 2015).

Screen size: about 310,000 compounds; about 14,000 (4.5%) showed an effect of 50% or more. The effect is printed as a negative number. Shown is part of a subset that was picked to be rich in strong results.
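Also: peak tail current of the secondary pulse compared with the same well before compound.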

Chain of human ether-à-go-go-related gene (hERG) potassium channel (Q12809 whole entry, looked up): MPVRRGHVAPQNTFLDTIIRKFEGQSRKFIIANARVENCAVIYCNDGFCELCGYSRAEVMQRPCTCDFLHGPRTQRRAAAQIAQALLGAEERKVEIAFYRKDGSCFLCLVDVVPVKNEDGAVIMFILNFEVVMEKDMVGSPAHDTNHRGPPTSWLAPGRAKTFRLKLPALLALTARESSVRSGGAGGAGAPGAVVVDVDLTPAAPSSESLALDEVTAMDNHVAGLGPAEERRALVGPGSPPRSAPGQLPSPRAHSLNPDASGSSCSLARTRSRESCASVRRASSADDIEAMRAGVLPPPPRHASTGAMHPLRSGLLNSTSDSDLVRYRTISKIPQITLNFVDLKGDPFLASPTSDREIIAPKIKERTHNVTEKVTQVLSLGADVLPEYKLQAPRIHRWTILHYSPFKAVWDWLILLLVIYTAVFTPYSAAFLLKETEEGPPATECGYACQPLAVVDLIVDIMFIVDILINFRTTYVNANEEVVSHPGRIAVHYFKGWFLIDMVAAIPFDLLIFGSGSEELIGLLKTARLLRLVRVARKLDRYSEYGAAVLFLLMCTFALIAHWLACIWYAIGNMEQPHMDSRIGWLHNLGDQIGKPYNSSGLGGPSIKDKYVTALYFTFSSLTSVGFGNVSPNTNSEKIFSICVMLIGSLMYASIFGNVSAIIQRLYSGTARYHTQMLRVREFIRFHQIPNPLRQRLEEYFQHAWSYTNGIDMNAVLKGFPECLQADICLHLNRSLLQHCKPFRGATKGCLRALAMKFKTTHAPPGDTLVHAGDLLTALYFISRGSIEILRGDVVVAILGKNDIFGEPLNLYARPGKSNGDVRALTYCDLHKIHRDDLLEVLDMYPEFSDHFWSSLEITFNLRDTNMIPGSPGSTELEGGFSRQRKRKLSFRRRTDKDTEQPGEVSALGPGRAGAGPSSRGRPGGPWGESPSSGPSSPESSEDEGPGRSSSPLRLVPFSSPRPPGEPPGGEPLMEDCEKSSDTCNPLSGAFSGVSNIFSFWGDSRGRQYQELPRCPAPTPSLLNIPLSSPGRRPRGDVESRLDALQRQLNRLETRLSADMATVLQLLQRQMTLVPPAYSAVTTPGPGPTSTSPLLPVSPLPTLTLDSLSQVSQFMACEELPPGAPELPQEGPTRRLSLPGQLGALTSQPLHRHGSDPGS

The assay addresses human ether-à-go-go-related gene (hERG) potassium channel (human, UniProt Q12809). As to the kind of experiment: primary screen, population patch clamp on CHO cells stably expressing hERG; higher = less effect of the substance.
Take `CC(C)N1CCN(Cc2ccc3c(c2)OCCO3)CC1CCO` (centres unmarked): the “hERG current change (%, negative = inhibition) at 10uM” value is 3.63%.
As to `COc1ccc(CNC(=O)C2CCN(S(=O)(=O)c3ccc4c(c3)NC(=O)CO4)CC2)cc1`, the “hERG current change (%, negative = inhibition) at 10uM” value was 16.7%.
In the case of `Cc1cc(N2CCN(c3ccc(F)cc3)CC2)nc2cc(O)ccc12`, the “hERG current change (%, negative = inhibition) at 10uM” value was -75.9%.
Take `CCOC(=O)Cn1c(CN2CCN(C(=O)c3ccco3)CC2)nc2c1c(=O)n(C)c(=O)n2C`: the “hERG current change (%, negative = inhibition) at 10uM” value worked out at -13.3%.
Consider `Cc1ccsc1C(=O)C1CCCN(Cc2ccc(-n3cccn3)cc2)C1` (centres unmarked), for which the “hERG current change (%, negative = inhibition) at 10uM” value was -67.7%.
With `CC(=O)n1cc([C@@H]2C=C(C(=O)NCc3ccccc3)O[C@H](OCc3ccc(CO)cc3)C2)c2ccccc21` the figure was -26.6%.
With `Cc1ccc(C(CNS(=O)(=O)c2ccc(F)cc2C)N2CCN(C)CC2)cc1` (centres unmarked) the figure was -57%; with `CC12CCC(C(=O)Nc3ccccc3Br)(C/C1=N\O)C2(C)C` (centres unmarked), 4.44%; with `COc1ccc(CCN2C(=O)C(Oc3ccccc3C)C2c2ccc3c(c2)OCO3)cc1` (centres unmarked), -42.3%.
With `COc1cccc(N2CCN(C(=O)CCc3nnc4ccc(N5CCOCC5)nn34)CC2)c1` the figure was -7.05%.
As to `Cc1ccccc1-c1nc(CN2CCC(C(=O)NCC3CCCO3)CC2)c(C)o1` (centres unmarked), the “hERG current change (%, negative = inhibition) at 10uM” value was -54.5%.
Under `Cc1cnc(=O)[nH]c1SCc1cccc([N+](=O)[O-])c1` stands 2.35%; under `Cc1ccc(-n2c(O)c(C=NCCN3CCNCC3)c(=O)[nH]c2=S)cc1`, 22%.
With `NC(=O)CSc1nc(-c2ccccc2)nc2c1CCCC2` the figure was 5.92%; with `C/C=C(\C)CN1CCCC(N(C)CCc2ccc(OC)c(OC)c2)C1` (centres unmarked), -27.5%; with `CN(C)c1c(F)cc(-c2nn[nH]n2)cc1F`, 12.9%.
With `Cc1nc2ccccc2nc1N1CCOCC1` the figure was 5.42%.
Regarding `N#Cc1ccc(COC(=O)CC(NC(N)=O)c2ccc(Cl)cc2)cc1` (centres unmarked), the “hERG current change (%, negative = inhibition) at 10uM” value is -59.9%.
Under `CCOc1ccc(C(=O)COC(=O)CNC(=O)C2CCCCC2)cc1` stands -0.0501%; under `Cc1cc(OCCN2CCOCC2)ccc1[N+](=O)[O-].O=C(O)C(=O)O`, 5.11%; under `Cc1nonc1OCCNCCNc1ccc([N+](=O)[O-])c2cccnc12`, -52.2%.
With `CCN1CCN(C(=S)Nc2ccc3nc(N4CCN(CC)CC4)cc(C)c3c2)CC1` the figure was -13.9%; with `CC1CN(CC(O)COc2ccc(C#N)cc2)CCN1CC(O)COc1ccc(C#N)cc1` (centres unmarked), -77.2%.
With `Clc1ccc2noc(-c3ccccc3)c2c1` the figure was 7.67%; with `CCOC(=O)N1CCC(N2C(=O)c3ccccc3C2Nc2c(C)cccc2C)CC1` (centres unmarked), -75.1%; with `CSc1ccc(CN(C)CC(=O)Nc2ccccc2Br)cc1`, 17.3%.
On to `O=C(O)C(F)(F)F.O=C1C(Cc2ccccc2)Nc2ncnc(N3CCN(c4ccccc4)CC3)c2N1Cc1ccc(Cl)cc1` (centres unmarked), for which the “hERG current change (%, negative = inhibition) at 10uM” value was determined as 0.92%.
Under `CN1CCN(S(=O)(=O)c2ccc([N+](=O)[O-])cc2)CC1` stands -14.6%; under `O=C(NCCCN1CCOCC1)c1onc(CSc2ccccc2)c1C(=O)NCCCN1CCOCC1`, 4.97%; under `Cc1noc2ncnc(Sc3ccc(Br)cc3)c12`, -50.8%.
With `O=C(COc1cccc2c1CCN(Cc1ccccc1)C2=O)N1CCCCC1` the figure was -15%; with `O=C(N/N=C/C=C/c1ccccc1)c1cccc(Br)c1`, 5.3%; with `CCOC(=O)c1sc2nc(SCC#N)n(CC3CCCO3)c(=O)c2c1C` (centres unmarked), -13.5%.
With `CCn1c(=N)n(CC(O)COc2cccc(C)c2)c2ccccc21.Cl` (centres unmarked) the figure was -58.6%.
For the molecule `CCN1CCN(CCOCCOc2ccccc2)CC1.O=C(O)C(=O)O`, the “hERG current change (%, negative = inhibition) at 10uM” value was 10.8%.
With `Cc1cccc(NS(=O)(=O)c2cc(Cl)ccc2Cl)n1` the figure was 22.2%; with `COc1ccccc1N1CCN(CC(O)COCc2cccs2)CC1.Cl` (centres unmarked), -19.8%.
For the molecule `CCOc1ccc2nc(N3CCCCCC3)sc2c1`, the “hERG current change (%, negative = inhibition) at 10uM” value is on record as -19.2%.
As for `CC(Sc1nnc(CN2CCCC2)n1Cc1ccccc1)C(=O)Nc1ccccc1` (centres unmarked), the “hERG current change (%, negative = inhibition) at 10uM” value is given as -43.1%.
Under `CCOc1ccc(C(=O)N2CCN(c3cccc(Cl)c3)CC2)cc1` stands -73.7%.
As to `CCCS(=O)(=O)N1CCCC(C(=O)NCCc2ccccc2)C1` (centres unmarked), the “hERG current change (%, negative = inhibition) at 10uM” value is on record as -1.02%.
Under `Cn1cc(C(O)CN2CCCCC2)c2ccccc21` (centres unmarked) stands 9.26%; under `CS(=O)(=O)Nc1cccc(-c2cnc3ccccc3n2)c1`, -70.4%.
Under `O=C(COC(=O)COc1ccccc1[N+](=O)[O-])Nc1ccccc1Br` stands 3.82%; under `Cc1cccc(NC(=O)c2ccc(NCC3CCCO3)c([N+](=O)[O-])c2)n1` (centres unmarked), 14.2%.
Under `Cc1cccc(OCC(O)CN2CCN(c3ccccn3)CC2)c1C.Cl` (centres unmarked) stands -45.5%; under `Cc1ccc2c(c1)C(C)CC(C)(C)N2C(=O)CN1CCN(C)CC1.O=C(O)C(=O)O` (centres unmarked), -23.6%; under `CC(C)C[C@H](CO)Nc1nc(N(C)c2cccc(Cl)c2)c2ncn(C(C)C)c2n1`, -7.87%.
Turning to `CC(C)(C)C(=O)N1c2ccccc2CCc2ccccc21`, the “hERG current change (%, negative = inhibition) at 10uM” value was -0.0543%.
Under `c1csc(-c2nn3c(Cn4nnc5ccccc54)nnc3s2)c1` stands 16.6%; under `CCc1ccccc1NC(=O)C1CCCN(c2ncnc3onc(-c4ccc(F)cc4)c23)C1` (centres unmarked), 11.2%.
As to `COc1cccc(NC(=O)c2nn(C)c3c2CS(=O)(=O)c2ccccc2-3)c1`, the “hERG current change (%, negative = inhibition) at 10uM” value was 8.68%.
With `O=C(NCc1ccco1)/C(=C\c1ccccc1)NC(=O)c1ccccc1` the figure was 6.85%.
As to `COc1ccc(N2CCN(C(=O)CCCSc3nc4ccccc4[nH]3)CC2)cc1`, the “hERG current change (%, negative = inhibition) at 10uM” value is recorded as -62.3%.
Under `O=C(CNS(=O)(=O)c1ccc(Cl)cc1)NNC(=O)c1cccnc1` stands 20.7%; under `Cc1sc(NC(=O)C2CCCCC2C(=O)O)c(C(N)=O)c1-c1ccc(C(C)C)cc1` (centres unmarked), -9.39%; under `COc1ccccc1NC(=O)CSc1ccc2nnc(-c3ccncc3)n2n1`, -31.3%.
Under `N/C(Cc1ccc([N+](=O)[O-])cc1)=N\OC(=O)c1cccc(Br)c1` stands -58%.
With `COc1ccc(CCN(C)C2CCCN(S(=O)(=O)c3ccccc3)C2)cc1OC` (centres unmarked) the figure was -77.2%; with `CC(C)(C)c1csc(NC(=O)c2ccccc2O)n1`, -0.0514%; with `CCN(CC)S(=O)(=O)c1ccc(-c2nnc(SCc3nnc(-c4ccccc4)o3)o2)cc1`, 7.63%.
With `Cc1cc(NC(=O)CSc2nnc3c(C)cc4cc(C)c(C)cc4n23)no1`, the “hERG current change (%, negative = inhibition) at 10uM” value is given as 20%.
Under `CCn1cc(C(=O)N2CCN(C(=O)c3ccco3)CC2)c2cc(OC)c(OC)cc2c1=O` stands 7.72%; under `COc1ccc(/C=C(\C#N)C(=O)NC(C)c2ccccc2)cc1O` (centres unmarked), -24.2%; under `Cc1ccc2nc3c(cc(C#N)c(=N)n3Cc3cccnc3)c(=O)n2c1`, -60.4%.
With `Cc1ccc(-c2c[n+](CC(=O)Nc3c(C)cccc3C)c3n2CCC3)cc1.[Cl-]` the figure was 14.1%.
With `COc1ccc(C(=O)OCC(=O)NCCN2C(=O)CSC2=O)cc1` the figure was -1.03%; with `O=C(CCC(=O)Nc1ccc(F)cc1)N/N=C/c1cccnc1`, 17.8%; with `COc1ccc(NS(=O)(=O)c2cccc(C(=O)N3CCCC3)c2)cc1`, 2.23%.
As to `COc1cccc(OCCCN2CCCCCC2)c1.O=C(O)C(=O)O`, the “hERG current change (%, negative = inhibition) at 10uM” value was -37.8%.
With `Br.COc1ccc(N=C/C=C2/C=C(c3ccccc3)OC(C)(C)O2)cc1` the figure was -49.1%; with `O=C(COc1ncnc2cc([N+](=O)[O-])ccc12)NC(=O)NC1CCCCC1`, -56.5%.
With `O=C(Nc1ccnn1C1CCN(Cc2ccccc2)CC1)c1ccccc1Cl` the figure was -76.1%.
Under `O=C(c1ccco1)N1CCC(c2nc(-c3ccc(F)cc3)no2)CC1` stands -41.8%; under `COc1ccc(Cl)cc1NC(=O)C1CCN(S(C)(=O)=O)CC1`, 3.72%.
Turning to `Cc1ccc(C)c(CSc2ncccc2C(=O)O)c1`, the “hERG current change (%, negative = inhibition) at 10uM” value turned out to be 6.29%.
Under `CCOc1[nH]n(-c2ccccc2)c(=O)c1C=NCc1cccnc1` stands -48.8%; under `CCCCn1c(O)c(C(C)=NC(C)c2ccccc2)c(=O)[nH]c1=O` (centres unmarked), -22.3%; under `COc1ccc(NC(=O)/C(C#N)=C\c2cc(C)n(-c3ccc(Oc4ccc([N+](=O)[O-])cn4)cc3)c2C)cc1`, 10.8%.
Under `COc1ccc(NC(=S)N2c3ccccc3CC2C)cc1OC` (centres unmarked) stands -5.96%; under `CCN(C(=O)CN1CCOCC1)c1c(N)n(Cc2ccccc2)c(=O)[nH]c1=O`, 22.2%.
Consider `O=[N+]([O-])c1ccc(S(=O)(=O)NCCc2cn3ccccc3n2)cc1`, for which the “hERG current change (%, negative = inhibition) at 10uM” value was -40.6%.
With `CCOC(=O)C1=C(N)OC2=C(C(=O)CC(C)(C)C2)C1c1ccc(C)s1` (centres unmarked) the figure was -42.3%.
